Data reported in PubChem BioAssay AID1259309 (ICCB-Longwood Screening Facility, Harvard Medical School, 2017).
Values joined by “and” are separate entries in the source; they are usually repeats but may differ in a detail not shown here. Identical values can stand only once. Among all 330,000 compounds or so, about 1,800 (0.55%) were called active. Cut-off read from the data, not from the text of the source: active = growth inhibition above about 68%; inactive = the rest. The entries come from a sample that favours actives as a whole.

Assay: growth inhibition of ugtP-null S. aureus, primary screen, RN4220 ugtP deletion, OD600 (AID 1259309);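 note: plate controls were untreated wells for no effect and antibiotic for full effect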
Settings: 16 h, active compounds read high

SMILES | growth inhibition
Cc1ccc2nc(NN=Cc3ccccc3C#N)nc(-c3ccccc3)c2c1 | 11.2% (inactive)
CCOC1OC(C(N)=O)=CC(c2csc3ccccc23)C1CCCO (stereo not given) | -0.922% (inactive)
O=C(CON=Cc1c(Cl)cccc1Cl)NNC(=O)c1cccc(Cl)c1 | 2.89% (inactive)
CC(=NNC(=O)CSc1nc2ccccc2o1)c1cccc(O)c1 | 1.7% (inactive)
CC1COc2ccccc2N1C(=O)c1ccc(F)cc1 (stereo not given) | -0.431% (inactive)
COc1cccc(C2CC=C(C(=O)O)C(c3ccc(F)cc3)N2S(=O)(=O)c2ccc(C)cc2)c1 (stereo not given) | 24.5% (inactive)
c1ccc(C2C3CN(Cc4cccnc4)C(c4ccccc4)C34CC2(c2ccccc2)C4)cc1 (stereo not given) | 0.638% (inactive)
Cc1ccc(-c2nnnn2C2CC(=NNC(N)=S)C3OCC2O3)cc1 (stereo not given) | 3.57% (inactive)
COc1ccc(OC)c(C=NNC(=O)c2ccc(-c3ccccc3)cc2)c1 | 1.81% (inactive)
COc1ccc(C=NNC(=O)c2cccc3ccccc23)c(OC)c1OC | 7.75% (inactive)
O=C(O)CCC(=NNC(=O)c1cn(-c2ccccc2)nc1-c1ccccc1)C(=O)O | 0.633% (inactive)
OCCN(Cc1ccccc1)Cc1ccc(Cl)cc1 | -6.5% (inactive)
O=C(NN=Cc1cccs1)c1cnccn1 | 1.82% (inactive)
O=C1C=C(c2cccc(CO)c2)CC(c2ccc(Cl)cc2)C1 (stereo not given) | 7.76% (inactive)
COc1ccc(/C=C\C(=O)Oc2cccc(C=NNC(=O)Cc3ccc(OC)c(OC)c3)c2)cc1 | 28.2% (inactive)
O=C(COC(=O)c1ccc([N+](=O)[O-])cc1Cl)NC(=O)c1ccccc1 | -1.26% (inactive)
O=C(Nc1nnc(-c2ccc(Cl)cc2)o1)c1ccccc1Br | 97.7% (active)
Cc1ccc(C(=O)NC(=S)Nc2ccccc2C)cc1 | 83.5% (active)
CSCc1cc(N(C)C)nc(SCc2ccc(Cl)cc2Cl)n1 | 63.4% (inactive)
COc1ccc(C2=NN(c3nc4ccccc4s3)C(=O)C2)cc1 | 99% (active)

SMILES | growth inhibition
Oc1ccc(CC2CNC(=S)N2CCc2cc(C(F)(F)F)cc(C(F)(F)F)c2)cc1 (stereo not given) | 10.9% (inactive) and 22.1% (inactive)
O=C(Nc1ncc([N+](=O)[O-])s1)C1COc2ccccc2O1 (stereo not given) | 90.5% (active)
Cc1nnc(SCc2cc(=O)[nH]c(N3CCN(Cc4ccccc4)CC3)n2)s1 | 0.849% (inactive)
COc1ccc(C(=O)NC(=S)Nc2ccccc2N2CCN(S(C)(=O)=O)CC2)cc1OC | -0.518% (inactive)
C/C(C=NNC(=O)c1nnn(-c2nonc2N)c1C(C)C)=C\c1ccccc1 | -3.08% (inactive)
Cc1ccc(-c2csc(N3CCCC3C(=O)NCCn3c(-c4ccncc4)nc4ccccc43)n2)cc1 (stereo not given) | 12.4% (inactive)
Cc1cccc(CCN2C(Nc3ccccc3)=NCC2CC(C)C)c1 (stereo not given) | 2.11% (inactive)
CCOC1OC(C(=O)N2CCOCC2)=CC(c2ccc3c(c2)OCO3)C1CCCO (stereo not given) | 2.32% (inactive)
Cc1cc(C)nc(N=C(N)Nc2ccc(SC(F)F)cc2)n1 | 20% (inactive)
OCc1nc(CO)n(Cc2ccccc2)n1 | 13.4% (inactive)
O=C(/C=C/Nc1ccccc1)c1cnc(-c2ccccc2)s1 | -8.21% (inactive)
Cc1ccc(OC(=O)c2cc3ccccc3o2)cc1 | 98% (active)
COCCN=C1NC(c2cccc(C(F)(F)F)c2)C(C(=O)OC)=C(C)N1Cc1ccccc1 (stereo not given) | -23% (inactive)
CCc1ccc(C=Nn2c(C)cc(C)c(C#N)c2=O)cc1 | 11.9% (inactive)
COC(=O)CC1c2cc(C(F)(F)F)ccc2S(=O)(=O)N1Cc1ccccc1OC (stereo not given) | 4.2% (inactive)
CCCCCCCCCCCCn1ccc(=N)cc1 | 101% (active)
CC[C@@]12C(=O)N(c3ccccc3)C(=O)N1C(c1cccc(C)c1)C1C(=O)N(Cc3ccccc3)C(=O)C12 (stereo not given in full) | 3.88% (inactive)
O=C(OCc1ccc(-c2ccccc2)cc1)c1cccc(O)c1 | 100% (active)
Oc1ccccc1C=NNc1cccc2cccnc12 | 83% (active)
Cc1cc(Nc2ccc(Br)cc2)nc2ccccc12 | 84.1% (active)

SMILES | growth inhibition
COc1ccc(C=CC2=CCN(Cc3ccc(OC)cc3)CC2)cc1 | 1.66% (inactive)
O=S(=O)(NCc1ccccn1)c1ccc(Br)s1 | 5.99% (inactive)
COC(=O)C1=C(C(=O)OC)C2N(C)c3ccccc3[C@@]23CC(C(=O)OC)N(C(C)=O)C3=N1 (stereo not given in full) | 3.76% (inactive)
Nc1nonc1-n1nnc(C(=O)NN=Cc2ccc(Cl)cc2Cl)c1CN1CCCCC1 | 6.34% (inactive)
Cc1ccc(OC(=O)c2ccccc2C(=O)OCC(F)(F)C(F)F)cc1 | 14.2% (inactive)
CON=Cc1cc(C(=O)c2ccc(Cl)cc2Cl)cn1C | -4.32% (inactive)
O=C(O)C1=CC(c2ccc3c(c2)OCO3)CC(OCc2ccc(CO)cc2)O1 (stereo not given) | -2.53% (inactive) and -0.0237% (inactive)
CNC(=S)NN=Cc1c(C(=O)OC)cnn1-c1ccc(F)cc1F | 2.84% (inactive)
O=C(CNC(=O)c1ccc(-c2ccccc2)cc1)OCc1ccc(Cl)cc1 | 19.4% (inactive)
COc1ccc(C=NNC(=O)CN2CCCC2)cc1 | 3.93% (inactive)
Cn1c(SCC(=O)NN=Cc2ccc([N+](=O)[O-])s2)nnc1-c1ccccc1 | 100% (active)
O=[N+]([O-])c1cccc(C=NNc2nc(NCc3ccccc3)nc(N3CCOCC3)n2)c1O | 1.29% (inactive)
CC1=CC(=C(C#N)c2nc3ccccc3s2)C=C(C)N1c1ccc(F)cc1F | 3.53% (inactive)
CC1CN(C(C)CO)C(=O)c2cc(NS(=O)(=O)c3ccccc3)ccc2OC1CN(C)C(=O)Nc1ccc2c(c1)OCO2 (stereo not given) | 1.83% (inactive)
CCOc1ccc2ccccc2c1C=NNC(=O)CNC(=O)C(c1ccccc1)c1ccccc1 | 22.4% (inactive)
O=C(COc1ccccc1)NCC(=O)NN=C/C=C/c1ccccc1 | 2.76% (inactive)
CC(C)CNC(=S)NC(=O)c1ccc(Cl)cc1 | 91.1% (active)
Cc1nn(-c2ccccc2)c(C)c1C=NNC(=O)c1cc(-c2ccc(Br)s2)[nH]n1 | -11.7% (inactive)
O=C(NC1CC(=NO)c2cc3c(cc21)OCO3)C(F)(F)F (stereo not given) | 3.72% (inactive)
COc1ccc2nc(N=C(N)NC(=O)N3c4ccccc4Sc4ccccc43)nc(C)c2c1 | -21.3% (inactive)
